# Reference: PubChem BioAssay (NCATS)
# Inconclusive results are not listed. A number with no mark means an inactive call. Active and inactive are the calls of the source. Unless noted, the call rests on the fitted dose curve.
# Test: Primary qHTS for small molecule stabilizers of the endoplasmic reticulum resident proteome: Secreted ER Calcium Modulated Protein (SERCaMP) assay (AID 1508630; active means well fitted inhibition curve with a large enough effect; further: on the % scale 0 is the no-effect control and ±100 the full control effect)
# Settings: SH-SY5Y GLuc-SERCaMP (Gaussia luciferase released on ER calcium loss) secretion, thapsigargin, luminescence; series mostly up to 38.4 µM; activity change, negative = inhibition: at the top concentration
# Outline: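 GLuc-SERCaMP-expressing SH-SY5Y cells, pretreated 16 h with compound, are challenged with thapsigargin to empty ER calcium stores; after 4 h, coelenterazine is added directly to the medium and luminescence is imaged.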
SMILES,Potency,"activity change, negative = inhibition [%]"
CCc1oc2ccccc2c1C(=O)c1cc(Br)c(O)c(Br)c1,inactive,–
CN=C(N)NCCC[C@H](N)C(=O)O,–,-9.24
NC(=O)n1c(O)c(C(=O)c2cccs2)c2cc(Cl)ccc21,inactive,–
O[C@@H](c1cc(C(F)(F)F)nc2c(C(F)(F)F)cccc12)[C@H]1CCCCN1,–,228
CCc1oc2ccccc2c1C(=O)c1cc(I)c(O)c(I)c1,–,3.39
CCOC(=O)[C@H](CCc1ccccc1)N[C@@H](C)C(=O)N1[C@H](C(=O)O)C[C@H]2CCCC[C@@H]21,–,4.19

# Test: A High-Content qHTS Against Drug Library for the Identification of Small Molecules that Inhibit DYT1 Early Onset Primary Dystonia-Associated Cell Pathology (AID 1645839)
# Settings: HEK293 Flp-In EGFP-delE TorsinA, punctate imaging, 48 h; series mostly up to 46.1 µM; % pathology change, negative = correction: at the top concentration
# Outline: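 Flp-In T-REx 293 cells with tetracycline-inducible EGFP-delE hTOR1A (WT EGFP-hTOR1A as reference), 800 cells/well; compound added with tetracycline, 48 h at 37 C. Fixed, permeabilized cells imaged; %pathology (punctate TorsinA) primary, cell count counterscreen.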
row,SMILES,"% pathology change, negative = correction"
1,CCCCOC(=O)CC(CC(=O)OCCCC)(OC(C)=O)C(=O)OCCCC,-11.3%
2,O=C(c1ccc(F)cc1)C1CCN(CCn2c(=S)[nH]c3ccccc3c2=O)CC1,-0.957%
3,O=C(O)C1(C(=O)O)CCC1.[NH2-].[NH2-].[Pt+2],0.664%
4,O=S(=O)(O)c1ccc(O)cc1,11.9%
5,CC1(C)OC[C@@H]2O[C@@]3(C(=O)O)OC(C)(C)O[C@H]3[C@@H]2O1,2.33%
6,C[C@]12CCC(=O)C=C1C=C[C@@H]1[C@@H]2CC[C@@]2(C)[C@H]1CC[C@@]21CCC(=O)O1,1.32%
7,COc1cc(NS(=O)(=O)c2ccc(N)cc2)ncn1,5.54%
8,Cc1nc(-c2ccc(Cl)cc2)oc1COC(C)(C)C(=O)O,17%
9,Cc1cc(CC(=O)O)c(C)n1-c1ccc(Cl)cc1,-32.9%
10,C/C=C/c1ccc(O)c(OC)c1,9.12%
11,Cc1c(-c2ccccc2)oc2c(C(=O)OCCN3CCCCC3)cccc2c1=O,5.63%
12,CCCCN1C[C@H](O)[C@@H](O)[C@H](O)[C@H]1CO,-17.2%
13,CCCCC(CC)CN1CN(CC(CC)CCCC)CC(C)(N)C1 (stereo unspecified),7.75%
14,CC(C)n1c(/C=C/[C@@H](O)C[C@@H](O)CC(=O)O)c(-c2ccc(F)cc2)c2ccccc21,-17.4%
15,CCN(CC)CCOC(=O)C(Cc1cccc2ccccc12)CC1CCCO1 (stereo unspecified),-12.8%
16,CCOc1ccccc1C(N)=O,5.71%
17,CN1CCN(C2=Nc3ccccc3Sc3ccc(Cl)cc32)CC1,3.04%
18,CC(=O)OC[C@H]1O[C@@H](n2ncc(=O)[nH]c2=O)[C@H](OC(C)=O)[C@@H]1OC(C)=O,16.1%
19,NC1CCN(c2nc3c(cc2F)c(=O)c(C(=O)O)cn3-c2ccc(F)cc2F)C1 (stereo unspecified),-11.1%
20,C[N+]1(C)CCC(=C(c2ccccc2)c2ccccc2)CC1,14.2%
21,CCCCNc1ccc(C(=O)OCCOCCOCCOCCOCCOCCOCCOCCOCCOC)cc1,3.3%
22,CC1CCc2c(N3CCC(O)CC3)c(F)cc3c(=O)c(C(=O)O)cn1c23 (stereo unspecified),4.83%
23,N#CCC(=O)NN,17%
24,O=C(CCN1CCN2CCCC2C1)N1c2ccccc2Sc2ccc(Cl)cc21 (stereo unspecified),5.41% [at 19.1 µM]
25,COc1cc(O)c(C(=O)c2ccccc2)cc1S(=O)(=O)O,-5.61%
26,CCCCN=C(N)N=C(N)N,-2.76%
27,CCCN(CCc1cccs1)[C@H]1CCc2c(O)cccc2C1,3%
28,O=C(Nc1ncc([N+](=O)[O-])s1)c1cccs1,0.265%
29,CCCc1ncc(C[n+]2ccccc2C)c(N)n1,3.64%
30,CCOC(=O)[C@@](C)(N)Cc1ccc(O)c(O)c1,0.457%
